# USP17 block: inhibitors of human USP17 deubiquitinase; Ubiquitin carboxyl-terminal hydrolase 17-like protein 5 (Homo sapiens), A8MUK1; purified USP17, Ub-rhodamine cleavage fluorescence, 3 h; inhibition, % at 50 µM; actives 6.5% (n = 47,000); AID 1645855, 2021
# USP8 block: inhibitors of human USP8 deubiquitinase; purified USP8, Ub-rhodamine cleavage fluorescence, 30 min; AID 1645853, 2021; actives 4.2% (n = 47,000); inhibition, % at 20 µM; Ubiquitin carboxyl-terminal hydrolase 8 (Homo sapiens), P40818
# USP30 block: inhibitors of human USP30 deubiquitinase | inhibition, % at 25 µM | actives 5.3% (n = 47,000) | Ubiquitin carboxyl-terminal hydrolase 30 (Homo sapiens), Q70CQ3 | purified USP30, Ub-rhodamine cleavage fluorescence
# USP28 inh: inhibitors of human USP28 deubiquitinase. AID 1645857, 2021. Ubiquitin carboxyl-terminal hydrolase 28 (Homo sapiens), Q96RU2. actives 3% (n = 47,000). purified USP28, Ub-rhodamine cleavage fluorescence, 30 min. inhibition, % at 25 µM
# Target sequence (Q96RU2 whole entry, looked up): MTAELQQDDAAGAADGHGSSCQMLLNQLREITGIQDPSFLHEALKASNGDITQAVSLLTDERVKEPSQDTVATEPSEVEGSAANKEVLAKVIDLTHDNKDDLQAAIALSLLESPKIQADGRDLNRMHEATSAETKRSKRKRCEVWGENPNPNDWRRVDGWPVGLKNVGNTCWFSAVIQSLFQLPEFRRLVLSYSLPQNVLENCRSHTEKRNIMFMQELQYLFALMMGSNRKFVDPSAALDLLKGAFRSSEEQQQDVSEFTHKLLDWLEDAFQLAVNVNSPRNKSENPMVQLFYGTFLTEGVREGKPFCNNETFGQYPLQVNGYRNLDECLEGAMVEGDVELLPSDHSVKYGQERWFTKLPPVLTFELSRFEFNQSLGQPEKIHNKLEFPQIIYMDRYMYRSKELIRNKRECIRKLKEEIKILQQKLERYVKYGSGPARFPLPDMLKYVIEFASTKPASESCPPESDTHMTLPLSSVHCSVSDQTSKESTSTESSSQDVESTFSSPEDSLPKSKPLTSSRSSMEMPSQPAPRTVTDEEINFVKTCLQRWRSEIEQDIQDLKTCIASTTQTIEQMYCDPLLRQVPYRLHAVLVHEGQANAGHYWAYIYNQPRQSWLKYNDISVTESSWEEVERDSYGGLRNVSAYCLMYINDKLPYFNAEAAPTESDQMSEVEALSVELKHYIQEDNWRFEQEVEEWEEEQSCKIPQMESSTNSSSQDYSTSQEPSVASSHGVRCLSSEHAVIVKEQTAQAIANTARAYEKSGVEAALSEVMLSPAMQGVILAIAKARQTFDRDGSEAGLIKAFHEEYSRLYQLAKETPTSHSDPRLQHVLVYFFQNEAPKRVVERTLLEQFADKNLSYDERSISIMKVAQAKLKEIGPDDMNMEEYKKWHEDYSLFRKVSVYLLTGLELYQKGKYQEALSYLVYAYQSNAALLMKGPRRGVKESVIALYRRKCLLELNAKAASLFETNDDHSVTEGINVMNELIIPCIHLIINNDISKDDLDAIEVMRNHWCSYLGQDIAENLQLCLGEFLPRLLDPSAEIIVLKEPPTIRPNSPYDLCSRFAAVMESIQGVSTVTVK
# Numbers stand for hits; n = inactive; x = no result shown. Rows were chosen to be rich in hits. Some 13% of all compounds tested hit in one or more screens of this group. Rule as the data show it: active = inhibition above about 30%; inactive = the rest.
SMILES,USP17 block,USP8 block,USP30 block,USP28 inh
CCc1ccc(NS(=O)(=O)c2c[nH]c3ccc([N+](=O)[O-])cc23)cc1,60,n,66,n
O=C(NCCS(=O)(=O)N1CCN(c2ncccn2)CC1)c1c(F)cccc1Cl,n,n,n,n
CSc1ccccc1NC(=O)N1CCC2(CC1)NC(=O)C(CC(C)C)NC2=O (stereo unspecified),n,n,n,n
Cc1ccccc1NC(=O)C1CCN(S(=O)(=O)c2ccc3c(c2)OCCCO3)CC1,69.4,n,74.1,n
Cc1cc(-c2onc(C)c2C(=O)Nc2ccc(Cl)cc2)no1,n,n,x,x
O=C(Nc1c(C(=O)N2CCCCCC2)oc2ccccc12)C1CCCC1,n,31.6,n,n
Cc1cccc(C(C)C)c1NC(=O)CN1c2ccc(F)cc2-c2ccccc2S1(=O)=O,n,n,30,n
Cc1cccc(-n2nc(C)c3c2NC(=O)CC3C(=O)c2ccc3c(c2)OCO3)c1 (stereo unspecified),n,n,n,n
COc1cccc(CN2CCC3(CC2)OCCc2cnc(C)nc23)c1,n,n,n,n
CC1(C(=O)NCc2ccccc2)Cn2c(cc3ccccc32)C(=O)N1Cc1ccccc1 (stereo unspecified),50,n,n,n
CCCn1nc(-n2cnnc2)c(NS(=O)(=O)c2ccc(C)cc2C)c1C,n,n,n,n
O=c1c(C/C=C/c2ccccc2)c(O)ccn1CC1CC1,n,n,n,n
COc1cccc(NC2c3ncccc3C(=O)N2Cc2ccc(F)cc2)c1 (stereo unspecified),n,n,n,n
CCOC(=O)N1CCN(C(=O)[C@H](C)NC(=O)c2cc3c(OC)c(OC)ccc3[nH]2)CC1,n,n,n,n
O=S(=O)(Nc1cc(S(=O)(=O)N2CCCCC2)ccc1O)c1ccc2c(c1)OCCCO2,34.4,82.7,n,n
O=C(Nc1ccc(F)cc1F)N1CCN(c2cc(-c3ccncc3)[nH]n2)CC1,x,n,41,n
CS(=O)(=O)c1ccccc1C(=O)NCCC(c1ccccc1)c1ccccc1,n,n,n,n
Cn1nc(C2CCN(C(=O)COc3ccccc3F)CC2)c2nccnc21,n,n,n,n
CC(Nc1cccc(C(F)(F)F)c1)C(=O)Nc1ccc2c(c1)OCO2 (stereo unspecified),n,n,n,n
COc1ccc(NC(=O)COc2ccc(C(=O)c3ccccc3)cc2)c(OC)c1,n,n,n,n
CCCOc1ccc(-c2ccc(-c3nc(CCC)no3)cc2)cc1,n,n,n,n
CC(CCc1ccccc1)NC(=O)c1cnn2c3c(cnc12)CCCC3 (stereo unspecified),n,n,n,n
Cc1ccc(CNC(=O)c2cccc(-c3nc(-c4ccccc4)no3)c2)o1,n,n,n,n
COC(=O)c1cc(S(=O)(=O)N2CCc3ccccc3C2)c(C)n1C,n,n,n,n
COc1ccc(NC(=O)CS(=O)c2ccc(Cl)c(Cl)c2)cc1 (stereo unspecified),n,n,47,n
SMILES,USP17 block,USP8 block,USP30 block,USP28 inh
CCC(C)NC(=O)Cn1cc(-c2nnc(CN3CCC(C)CC3)o2)c2ccccc21 (stereo unspecified),n,n,36,n
O=S(=O)(c1ccc2c(c1)OCCO2)N1CCC(N2CCCCC2)CC1,n,n,n,n
COc1ccccc1-n1ccnc(NC(=O)Nc2cccc(F)c2)c1=O,46,n,n,n
CC(C)C(NC(=O)COc1ccccc1)C(=O)N1CCc2[nH]c3ccccc3c2C1 (stereo unspecified),n,63,n,n
Fc1ccccc1-c1cn[nH]c1C1CCCN1Cc1ccc2ncccc2c1 (stereo unspecified),n,n,n,n
CCn1ncc(CN(C)C(=O)Nc2ccc(Cl)cc2)c1C,n,n,32,n
O=C(NCCc1ccc(F)cc1)c1cccc(N2C(=O)CCS2(=O)=O)c1,n,n,37,n
Clc1ncc(CN2CCc3ccccc3C2)s1,n,35,n,38
CCOC(=O)C1CCN(C(=O)c2ccc(CNS(=O)(=O)c3ccc(Cl)cc3)cc2)CC1,n,n,32,n
O=C(COC(=O)c1ccc2ncsc2c1)Nc1ccccc1F,61.3,n,n,n
O=C(O)C1CCN(Cc2c(-c3ccc4c(c3)OCO4)nc3ncccn23)CC1,n,n,n,n
COc1ccc(CN2CC(=O)N3CCc4c([nH]c5ccccc45)C3(C)C2=O)cc1 (stereo unspecified),n,n,n,n
CCOc1ccccc1C1N(Cc2ccccc2)CCN1Cc1ccccc1,n,n,n,n
COc1ccc(C)cc1NC(=O)c1ccc(-n2nnnc2SC)cc1,73,n,52,n
CC1OC(OCC2OC(Oc3c(-c4ccc(O)c(O)c4)oc4cc(O)cc(O)c4c3=O)C(O)C(O)C2O)C(O)C(O)C1O (stereo unspecified),n,n,n,n
Cc1nn(C)c(C)c1CC(=O)Nc1nnc(C2CCCCC2)s1,n,n,n,41
CCOCc1ccc(C(=O)N[C@H](C)c2nc3cc(-c4ccc(OC)cc4)ncn3n2)cc1,n,n,41,n
O=C(NCC1CCCO1)C(c1ccc(F)cc1)N(Cc1ccccc1Cl)C(=O)c1ccc(CN2CCOCC2)o1 (stereo unspecified),n,n,n,n
CCC(Oc1ccccc1)C(=O)NC(c1ccccc1)c1ccccc1 (stereo unspecified),n,n,n,n
Cn1nc(C2CCN(C(=O)Cc3cccc(F)c3)CC2)c2nccnc21,33.7,82.1,n,n
Cn1c(SCCOc2ccccc2Cl)nnc1-c1ccc2c(c1)OCCO2,n,n,39,38
O=C(Cn1c(=O)c2sccc2n(Cc2ccc([N+](=O)[O-])cc2)c1=O)NCCc1ccccc1,n,n,50,n
CCOc1cc(C2Nc3ccccc3C(=O)N2c2ccc3c(c2)OCO3)ccc1O (stereo unspecified),n,30.9,n,n
Cc1nnc(-c2nnc(NCc3ccc(Cl)cc3)c3ccccc23)o1,52,n,37,n
Cc1cc(OCC(=O)Nc2ccccc2C)nc(N2CCCCCC2)n1,n,n,36,n
SMILES,USP17 block,USP8 block,USP30 block,USP28 inh
COc1ccccc1-c1cc2c(=O)n(Cc3nc(-c4ccccc4C)no3)ccn2n1,n,n,46.6,n
COCCNC(=O)Cn1nnc(-c2ccc(-c3ccc(OC)cc3)cc2)n1,n,n,35,n
Cc1nc(SCC(=O)Nc2cccc3ccccc23)c2oc3ccccc3c2n1,30.6,n,41.9,n
CCCCOc1ccc(C(=O)Oc2ccc(-n3cnnn3)cc2)cc1,n,32.8,n,n
Cc1cccc(C)c1NC(=O)CN1C(=O)CC(c2ccccc2)=Nc2ccccc21,n,n,n,n
O=C(COc1ccc2ccccc2c1)NCc1nnnn1-c1ccc(F)c(F)c1,48,n,n,n
O=C(N1CCC2(CC1)CC2)C1(c2ccc(Br)cc2)CCOCC1,n,n,n,n
COc1cccc(NC(=O)c2cn(-c3cc(N4CCOCC4)ncn3)cn2)c1,n,n,n,n
O=C(Cn1c(=O)n(CCC(=O)NC2CCCC2)c(=O)c2ccccc21)Nc1ccc(Br)cc1F,n,n,n,n
COc1ccc(NC(=O)Cn2c(=O)n(CCC(=O)N3CC=C(c4ccccc4)CC3)c(=O)c3ccccc32)cc1Cl,n,n,n,n

# Screens deposited in PubChem BioAssay by Buhrlage Lab, Dana-Farber Cancer Institute and Novartis Institutes for BioMedical Research (Cambridge, Mass).
